PubChem BioAssay (EPA / NIEHS)
Values joined by “and” are separate entries in the source; they are usually repeats but may differ in a detail not shown here. Identical values can stand only once. Inconclusive results are not listed. Active and inactive are the calls of the source. How the source made its calls: active means hit-call score of the fitted dose curve at least 0.9, where 1 is the maximum; inconclusive means response in the unintended direction; inactive means score below 0.9.

Each compound was assayed against Cellular tumor antigen p53 (Homo sapiens) (UniProt P04637) (assay: TOX21_p53_BLA_p3_ratio: Tox21 HCT-116 p53 Agonism Beta-lactamase Assay, Ratio, Phase 3 (AID 2283596)).
Cellular tumor antigen p53 (Homo sapiens), sequence (P04637 whole entry, looked up): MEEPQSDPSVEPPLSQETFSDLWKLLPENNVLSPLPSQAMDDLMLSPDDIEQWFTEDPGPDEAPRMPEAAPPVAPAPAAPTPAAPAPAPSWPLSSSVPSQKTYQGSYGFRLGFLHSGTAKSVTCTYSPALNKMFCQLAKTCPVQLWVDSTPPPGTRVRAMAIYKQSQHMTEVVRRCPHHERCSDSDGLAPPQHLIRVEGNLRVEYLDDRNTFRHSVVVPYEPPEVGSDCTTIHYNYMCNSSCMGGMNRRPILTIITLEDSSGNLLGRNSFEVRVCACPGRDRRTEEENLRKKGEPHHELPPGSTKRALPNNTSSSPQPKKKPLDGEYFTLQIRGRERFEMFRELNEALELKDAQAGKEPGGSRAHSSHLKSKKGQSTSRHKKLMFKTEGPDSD
Summary of the method: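 Cells were seeded at 4000/well, rested 5 h at 37C, then dosed with DMSO compound solutions (217-fold dilution) for 16 h. CCF4-AM substrate was loaded for 2 h at room temperature, and the 460/530 nm emission ratio was fitted for gain of signal versus DMSO.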
In the case of `Oc1ccc(/C=C/c2cc(O)cc(O)c2)cc1`, the outcome is reported as “inactive”. In the case of `O=C(O)c1ccc2c(c1)C(=O)OC2=O`, the outcome is reported as “inactive”. For `N=C1C=CC(=C(c2ccc(N)cc2)c2ccc(N)cc2)C=C1`, the AC50 was 60.4 µM (active). For `CC1(C)[C@@H]2CC[C@@]1(C)C(=O)C2`, the outcome was “inactive”. With `Oc1ccc(-c2ccccc2)c(Cl)c1` the outcome was “inactive”. `C=C(C)C(=O)OCCOC(=O)C(=C)C` was tested, and the outcome was “inactive”. For `Oc1c(Cl)cc(Cl)c(Cl)c1Cl`, the AC50 was 17 µM (active) and 27.1 µM (active). `O=C(O)C1CCC(C(=O)O)CC1` (stereo not given) was tested, and the outcome was “inactive”. For `CCCCNC(=S)NCCCC`, the outcome was “inactive”. For `O=C(Cl)c1ccc(C(=O)Cl)cc1`, the outcome was “inactive”. In the case of `C=C1C[C@H]2[C@@H]3C=C(C)C4=CC(=O)CC[C@]4(C)[C@H]3CC[C@]2(C)[C@@]1(OC(C)=O)C(C)=O`, the outcome is reported as “inactive”. For `CCCCCCO`, the outcome was “inactive”. For `O=C(O[C@@H]1Cc2c(O)cc(O)cc2O[C@@H]1c1cc(O)c(O)c(O)c1)c1cc(O)c(O)c(O)c1`, the outcome was “inactive”. `CC(=O)CC(=O)Nc1ccccc1C` was tested, and the outcome was “inactive”. `C=CC(=O)OCCCCCCCC(C)C` was tested, and the outcome was “inactive”. `CC(=O)c1ccccc1O` was tested, and the outcome was “inactive”. With `CCCCC(=O)O` the outcome was “inactive”. `O=C(O)/C=C/c1ccccc1` was tested, and the outcome was “inactive”. `CCCCCC[C@@H](O)C/C=C\CCCCCCCC(=O)OCC(O)CO` (stereo not given in full) was tested, and the outcome was “inactive”. `Clc1cc(Cl)c(Cl)c(Cl)c1Cl` was tested, and the outcome was “inactive”. `CCCCCCCCCCCC(=O)OCC` was tested, and the outcome was “inactive”. With `Fc1ccc(Br)cc1` the outcome was “inactive”. In the case of `CCCCCCOc1ccc(N)cc1`, the outcome is reported as “inactive”. For `O=C1CCCCCCCCCCCN1`, the outcome was “inactive”. With `C1CNCCN1` the outcome was “inactive”. With `CCCCCCCCCCCCc1ccc(O)cc1` the AC50 was 49.9 µM (active). In the case of `CCCCCCC=O`, the outcome is reported as “inactive”. In the case of `C=Cc1ccc(OC(C)=O)cc1`, the outcome is reported as “inactive”. With `CC(C)c1cccc(C(C)C)c1N` the outcome was “inactive”. `CCCCCCCC(=O)OCC(COC(=O)CCCCCCC)OC(=O)CCCCCCC` was tested, and the outcome was “inactive”. For `C=C(C)OC(C)=O`, the outcome was “inactive”. `CCCCC1C(=O)N(c2ccccc2)N(c2ccccc2)C1=O` was tested, and the outcome was “inactive”. In the case of `O=C(Oc1ccccc1)c1ccccc1C(=O)Oc1ccccc1`, the outcome is reported as “inactive”. `CC(C)(C)NC(=O)[C@H]1CC[C@H]2[C@@H]3CC[C@H]4NC(=O)C=C[C@]4(C)[C@H]3CC[C@]12C` was tested, and the outcome was “inactive”. `C=CC(=O)OCCCCCCOC(=O)C=C` was tested, and the AC50 was 54.4 µM (active) and 63.2 µM (active).
